Here are results for 32 compounds from ChEMBL document CHEMBL3433997, “St. Jude Leishmania screening dataset” (2016).

Holding throughout (assay type): functional
Assay [1] concerns the target Solute carrier family 2, facilitated glucose transporter member 1 (Homo sapiens) (UniProt P11166). Kind of assay: ST_JUDE_LEISH: Cytotoxicity at 2uM final concentration against transgenic Leishmania Mexicana promastigotes LmGLUT1 that are glucose transport deficient and complemented with the human glucose transporter GLUT1. Activity is measured by DNA content using SYBR green in vitro.

The target in assay [2] is Hexose transporter 1 (Plasmodium falciparum) (UniProt O97467). Kind of assay: ST_JUDE_LEISH: Cytotoxicity at 2uM final concentration against transgenic Leishmania Mexicana promastigotes LmPfHT that are glucose transport deficient and complemented with the Plasmodium falciparum hexose transporter. Activity is measured by DNA content using SYBR green in vitro.
Assay [3] addresses Glucose transporter (Leishmania mexicana) (UniProt O61059). Kind of assay: ST_JUDE_LEISH: Cytotoxicity at 2uM final concentration against transgenic Leishmania Mexicana promastigotes LmGT2 that are glucose transport deficient and complemented with the L. Mexicana glucose transporter 2. Activity is measured by DNA content using SYBR green in vitro.

The inhibition is the change of the read-out against control, counted positive when it falls.

Solute carrier family 2, facilitated glucose transporter member 1 (Homo sapiens), sequence (P11166 whole entry): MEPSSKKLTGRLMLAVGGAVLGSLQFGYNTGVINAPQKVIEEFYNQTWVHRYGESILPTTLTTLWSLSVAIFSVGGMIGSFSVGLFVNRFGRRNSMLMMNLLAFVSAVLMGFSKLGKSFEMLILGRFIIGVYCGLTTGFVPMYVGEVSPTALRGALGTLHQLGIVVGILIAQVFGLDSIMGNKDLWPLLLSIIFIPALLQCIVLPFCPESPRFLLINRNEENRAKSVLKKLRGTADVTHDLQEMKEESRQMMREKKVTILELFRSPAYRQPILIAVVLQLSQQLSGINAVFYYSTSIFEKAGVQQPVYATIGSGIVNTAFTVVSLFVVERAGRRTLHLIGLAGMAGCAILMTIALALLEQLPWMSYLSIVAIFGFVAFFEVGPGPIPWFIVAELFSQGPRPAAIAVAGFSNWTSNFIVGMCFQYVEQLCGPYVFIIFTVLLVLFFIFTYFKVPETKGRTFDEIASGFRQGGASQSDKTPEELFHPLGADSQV

For `O=C(/C=C/c1ccc(Cl)c(Cl)c1)NCCCCCN1CCC(NC(=O)Nc2ccc(Cl)cc2Cl)CC1`, the inhibition in assay [1] is -0.07%; in assay [2], -0.77%; in assay [3], -2.38%.
Turning to `CCc1cc(COc2ccc(CNCCC(C)C)cc2I)c(OCc2ccccc2)c(COc2ccc(CNCCC(C)C)cc2I)c1`, the values for the inhibition in assay [1], in assay [2] and in assay [3] were -0.25%, -3.29% and 3.76%, respectively.
For `CCc1nc(N)nc(N)c1-c1ccc(F)cc1` the same measures were 6.27%, 4.73% and 5.14%.
With `CN1CCC(Oc2cc(CN3CC[C@H](NC(=O)c4ccc(Cl)c(Cl)c4)C3)ccc2I)C1` (stereo partly specified), the inhibition in assay [1] is -0.57%; in assay [2] it was 0.84%; in assay [3] it was 2.33%.
For `S=C(NCCN1CCOCC1)Nc1ccccc1` the same measures were -1.94%, 0.47% and 0.17%.
As for `O=C(Nc1ccc(F)cc1)NC1CCN(c2ccnc3ccccc23)C1` (stereo unspecified), the results for the inhibition in assay [1], in assay [2] and in assay [3] were 3.76%, 3.71% and 3.79%, respectively.
Consider `Cc1nc(-c2nc(N3CCC(O)CC3)ncc2-c2ccsc2)sc1C`, for which the inhibition is -1.86% in assay [1], -1.39% in assay [2] and 0.38% in assay [3].
Taken in the same sequence, the figures for `CS(=O)(=O)Cc1ccc(Nc2nccc(-c3c(-c4cccc(NC(=O)C5CCCCC5)c4)nn4ncccc34)n2)cc1` were 3.22%, 5.62% and 1.63%.
For the compound `CCOc1cc(C)ccc1N1CCN(CCN2CCC(NC(=O)c3ccc(-c4ccc(C#N)cc4)cc3)CC2)CC1`, the inhibition in assay [1] was 1.65%; in assay [2] it was 1.91%; in assay [3], 2.27%.
For `N#Cc1ccc(-c2ccc(C(=O)NC3CCN(CCN4CCc5c(cccc5C(F)(F)F)C4)CC3)cc2)cc1` the same measures were -0.45%, -0.02% and 1.46%.
Taken in the same sequence, the figures for `Nc1cccc(CNCc2ccc(-c3cccc(-c4nc5cc(F)ccc5[nH]4)c3)cc2)c1` were -0.29%, -1.11% and -1.93%.
In the case of `Cc1cc(C(=O)OCC(N)=O)c(C)n1-c1ccc(F)cc1`, the results for the inhibition in assay [1], in assay [2] and in assay [3] were -0.25%, 6.13% and 3.07%, respectively.
Consider `CC(C)NCc1ccc(-c2ccc(NS(=O)(=O)c3cccc4cccnc34)cc2)cc1`, for which the figures for the inhibition in assay [1], in assay [2] and in assay [3] were 16.1%, 14.5% and 12.7%, respectively.
For the compound `O=C(Nc1ccc(-c2nc3ccccc3[nH]2)cc1)c1ccc(-c2cccc([N+](=O)[O-])c2)o1`, the inhibition in assay [1] is -1.84%; in assay [2], -0.42%; in assay [3], -3.21%.
Taken in the same sequence, the figures for `NCC1CCCN1Cc1cccc(-c2ccc(-c3nc4ccccc4[nH]3)s2)c1` (stereo unspecified) were 9.15%, 8.03% and 7.51%.
For the compound `CN1CCC(C(=O)Nc2ccc(-c3ccc(-c4nc5ccccc5[nH]4)s3)cc2)CC1`, the inhibition is 0.79% in assay [1], -2.31% in assay [2] and 0.49% in assay [3].
For `CC(C)[C@H](NC(=O)c1ccc(O)c(-c2ccc(Cl)c(Cl)c2)c1)C(=O)NCCN1CCOCC1` the same measures were 2.3%, 4.31% and 4.06%.
Turning to `COc1cc(OC)cc(-c2nn(-c3ccc([N+](=O)[O-])cc3Cl)c(=S)n2CC2CCCO2)c1` (stereo unspecified), the inhibition in assay [1] is 3.14%; in assay [2], -3.05%; in assay [3], 2.53%.
Taken in the same sequence, the figures for `Cc1nc(C)c(-c2ccc(Oc3ccc(OC(F)(F)F)cc3)cc2)c(OC(=O)c2ccc(CN(C)C)cc2)c1Cl` were 10.9%, 8.12% and 8.96%.
Taken in the same sequence, the figures for `O=C(/C=C/c1ccc(Cl)cc1)NCCCCCN1CCN(C(=O)Nc2ccc(Cl)c(C(F)(F)F)c2)CC1` were 4.45%, 5% and 3.42%.
Taken in the same sequence, the figures for `Cc1c(-c2ccc3c(c2)C(NCCCN2CCCCC2)CC3)cnc(N)c1C` (stereo unspecified) were 0.7%, 0.89% and 2.57%.
As to `Cc1ccc(Nc2nc(C)cc(NC3CC3)n2)cc1`, the inhibition in assay [1] worked out at 8.73%; in assay [2] it was 6.75%; in assay [3] it was 7%.
For `Cc1cc(-c2cccc(CNC3CCN(C)CC3)c2)ccc1S(=O)(=O)NCCN1CCCC1` the same measures were 0.26%, 0.15% and 0.59%.
Taken in the same sequence, the figures for `Cc1cc(N[C@@H](Cc2ccccc2)C(=O)NCc2cccs2)nc(NCCc2ccc(F)cc2)n1` were 8.62%, 8.93% and 4.14%.
Taken in the same sequence, the figures for `COc1ccc(CCCON2C(=N)N=C(N)NC2(C)C)cc1` were 16.7%, 23% and 18%.
On to `CCC(Cc1ccccc1)c1cc(O)c(Cc2ccc(-c3ccccc3)cc2)c(=O)o1` (stereo unspecified), for which the inhibition is 2.42% in assay [1], 2.07% in assay [2] and 0.95% in assay [3].
For `O=C(NCc1cccc(C(F)(F)F)c1)[C@@H]1CCCN1C(=O)c1ccc(O)c(-c2ccc(Cl)c(Cl)c2)c1` the same measures were -0.44%, -0.25% and 0.24%.
Taken in the same sequence, the figures for `Cc1nnsc1C(=O)Nc1cccc(-c2csc(-c3nc4ccccc4[nH]3)c2)c1` were 2.53%, 3.19% and 1.45%.
For `COc1ccc2ncc(F)c([C@@H](O)CN3CCC(NCc4cc5c(cn4)OCS5)CC3)c2c1` the same measures were 5.71%, 1.41% and 4.52%.
`COC(=O)C(NC(=O)c1ccc(-c2ccc(-c3nc4ccccc4[nH]3)s2)cc1)c1ccc(O)cc1` (stereo unspecified): the inhibition came out at 3.31% in assay [1], 2.37% in assay [2] and 3.11% in assay [3].
For `Cc1cc(N[C@@H](Cc2ccccc2)C(=O)NCc2cccc(F)c2)nc(NCCc2cccnc2)n1` the same measures were 10.4%, 12.9% and 12.3%.
For `O=C(NCCCCN1CCC(c2ccc(-c3ccco3)cc2)CC1)c1ccc(NC(=O)c2ccc(Cl)cc2)cc1` the same measures were 2.25%, 2.49% and -0.22%.
